# Laboratory results from publication PMC7862700, “An all-to-all approach to the identification of sequence-specific readers for epigenetic DNA modifications on cytosine”.
# Legend:
# Assay in all cases: DAPPL (digital affinity profiling via proximity ligation, sequencing); 10 mM Tris-HCl pH 7.5, 50 mM NaCl, 1 mM DTT, 4% glycerol, room temperature, 30 min; GST-TFs on glutathione beads, 16-mer random dsDNA library, 0.1% formaldehyde crosslink after washing; high values mean tight binding
# FEV = molecular target: T1, FEV (Homo sapiens, UniProt Q99581 1-238); conditions: protein: recombinant; tags: N-terminal GST; dsDNA, one strand shown
# T1 sequence: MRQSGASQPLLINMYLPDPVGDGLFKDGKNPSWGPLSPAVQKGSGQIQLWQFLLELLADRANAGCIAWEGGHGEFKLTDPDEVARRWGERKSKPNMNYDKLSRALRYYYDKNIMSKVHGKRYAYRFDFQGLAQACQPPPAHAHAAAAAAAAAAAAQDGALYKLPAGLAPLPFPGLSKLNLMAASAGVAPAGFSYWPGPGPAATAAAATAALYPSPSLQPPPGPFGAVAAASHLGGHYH
# Method in brief: (§1)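 A tag-only sample was pooled with DNA-barcoded human transcription factors that had been expressed in yeast as GST fusions and captured on glutathione beads. The pools were incubated for 30 min at room temperature with 200 nmole of a random double-stranded 16-mer DNA library in Tris/NaCl/DTT/glycerol buffer, then washed, crosslinked with 0.1% formaldehyde, proximity-ligated (BsaI/T4 ligase, 1 h, 37 °C), PCR-amplified and sequenced on an Illumina NextSeq500. Binding signal is each hexamer's read frequency for a factor divided by its frequency for the tag-only sample.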
# ETV5 = ETV5 (Homo sapiens, UniProt P41161 1-510); conditions: protein: recombinant; tags: N-terminal GST; dsDNA, one strand shown
# ETV5, sequence (P41161 whole entry): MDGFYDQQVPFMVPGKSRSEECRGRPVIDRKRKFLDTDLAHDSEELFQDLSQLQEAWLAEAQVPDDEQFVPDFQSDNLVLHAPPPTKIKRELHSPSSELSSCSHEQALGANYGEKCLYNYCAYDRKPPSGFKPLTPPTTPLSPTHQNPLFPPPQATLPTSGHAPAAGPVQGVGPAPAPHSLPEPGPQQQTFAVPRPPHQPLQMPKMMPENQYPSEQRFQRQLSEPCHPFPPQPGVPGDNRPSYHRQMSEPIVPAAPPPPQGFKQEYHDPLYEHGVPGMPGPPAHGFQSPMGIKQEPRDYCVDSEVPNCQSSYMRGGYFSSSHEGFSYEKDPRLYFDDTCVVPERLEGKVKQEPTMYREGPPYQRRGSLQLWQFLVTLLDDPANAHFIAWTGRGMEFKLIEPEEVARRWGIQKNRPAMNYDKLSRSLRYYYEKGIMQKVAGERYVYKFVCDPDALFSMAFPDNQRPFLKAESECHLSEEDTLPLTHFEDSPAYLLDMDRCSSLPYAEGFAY
# Method in brief: as §1
# HSF1 = HSF1 (Homo sapiens, UniProt Q00613 1-529); conditions: protein: recombinant; tags: N-terminal GST; chain copies: 3; dsDNA, one strand shown
# HSF1, sequence (Q00613 whole entry): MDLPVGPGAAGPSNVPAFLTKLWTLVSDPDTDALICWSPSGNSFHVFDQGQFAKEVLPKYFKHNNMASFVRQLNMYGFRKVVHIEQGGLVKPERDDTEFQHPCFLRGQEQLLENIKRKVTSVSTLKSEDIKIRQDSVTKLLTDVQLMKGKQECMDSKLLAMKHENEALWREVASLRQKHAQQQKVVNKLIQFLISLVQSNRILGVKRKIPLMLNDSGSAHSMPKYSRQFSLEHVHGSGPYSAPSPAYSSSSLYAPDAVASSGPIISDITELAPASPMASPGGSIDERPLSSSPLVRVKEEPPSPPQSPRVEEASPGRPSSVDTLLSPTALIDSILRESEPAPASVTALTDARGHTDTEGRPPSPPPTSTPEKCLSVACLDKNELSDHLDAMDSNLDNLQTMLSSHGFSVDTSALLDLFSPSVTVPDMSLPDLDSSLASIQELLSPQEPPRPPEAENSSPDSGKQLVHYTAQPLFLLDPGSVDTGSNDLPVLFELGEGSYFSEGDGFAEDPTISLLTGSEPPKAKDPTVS
# Method in brief: as §1
# SPIC = molecular target: T2, SPIC (Homo sapiens, UniProt Q8N5J4 1-248); conditions: protein: recombinant; tags: N-terminal GST; dsDNA, one strand shown
# T2 sequence: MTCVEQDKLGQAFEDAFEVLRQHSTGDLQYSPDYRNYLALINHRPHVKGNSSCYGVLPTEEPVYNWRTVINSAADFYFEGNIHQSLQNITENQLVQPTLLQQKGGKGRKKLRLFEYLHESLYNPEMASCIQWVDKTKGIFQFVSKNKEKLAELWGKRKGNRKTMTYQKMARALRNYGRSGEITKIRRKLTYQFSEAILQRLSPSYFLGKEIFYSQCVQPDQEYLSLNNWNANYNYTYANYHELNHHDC
# Method in brief: as §1
# ELF4 = ELF4 (Homo sapiens, UniProt Q99607 1-663); conditions: protein: recombinant; tags: N-terminal GST; dsDNA, one strand shown
# ELF4, sequence (Q99607 whole entry): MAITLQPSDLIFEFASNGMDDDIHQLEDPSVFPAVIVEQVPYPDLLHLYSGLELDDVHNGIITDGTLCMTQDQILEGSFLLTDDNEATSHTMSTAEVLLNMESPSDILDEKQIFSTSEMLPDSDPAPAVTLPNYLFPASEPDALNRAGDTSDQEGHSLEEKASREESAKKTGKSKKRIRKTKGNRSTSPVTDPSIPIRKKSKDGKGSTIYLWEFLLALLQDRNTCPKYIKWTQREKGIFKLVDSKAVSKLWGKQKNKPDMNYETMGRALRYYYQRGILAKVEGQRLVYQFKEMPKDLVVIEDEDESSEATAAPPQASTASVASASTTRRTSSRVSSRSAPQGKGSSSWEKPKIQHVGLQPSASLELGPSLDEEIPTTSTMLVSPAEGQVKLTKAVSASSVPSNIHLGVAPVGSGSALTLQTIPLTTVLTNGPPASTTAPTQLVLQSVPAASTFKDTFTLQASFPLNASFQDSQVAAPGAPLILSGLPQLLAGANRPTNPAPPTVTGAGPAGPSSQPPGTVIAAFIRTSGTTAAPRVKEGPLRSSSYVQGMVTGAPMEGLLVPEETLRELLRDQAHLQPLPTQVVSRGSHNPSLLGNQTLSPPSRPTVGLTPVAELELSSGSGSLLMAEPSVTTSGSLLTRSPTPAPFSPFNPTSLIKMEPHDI
# Method in brief: as §1
# ELK4 = molecular target: T3, ELK4 (Homo sapiens, UniProt P28324-2 1-405); conditions: protein: recombinant; tags: N-terminal GST; dsDNA, one strand shown
# T3 sequence: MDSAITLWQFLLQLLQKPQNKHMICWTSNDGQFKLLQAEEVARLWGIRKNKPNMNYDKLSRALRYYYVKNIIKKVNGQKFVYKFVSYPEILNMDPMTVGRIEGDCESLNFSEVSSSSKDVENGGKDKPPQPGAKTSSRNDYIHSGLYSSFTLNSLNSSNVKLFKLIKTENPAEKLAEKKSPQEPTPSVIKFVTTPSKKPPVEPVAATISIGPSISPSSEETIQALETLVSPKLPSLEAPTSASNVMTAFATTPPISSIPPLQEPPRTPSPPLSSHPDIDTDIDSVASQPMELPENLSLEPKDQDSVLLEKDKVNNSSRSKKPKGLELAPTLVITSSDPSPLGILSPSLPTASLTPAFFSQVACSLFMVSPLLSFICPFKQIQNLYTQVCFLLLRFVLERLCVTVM
# Method in brief: as §1
# ETV2 = molecular target: T4, ETV2 (Homo sapiens, UniProt O00321 1-342); conditions: protein: recombinant; tags: N-terminal GST; dsDNA, one strand shown
# T4 sequence: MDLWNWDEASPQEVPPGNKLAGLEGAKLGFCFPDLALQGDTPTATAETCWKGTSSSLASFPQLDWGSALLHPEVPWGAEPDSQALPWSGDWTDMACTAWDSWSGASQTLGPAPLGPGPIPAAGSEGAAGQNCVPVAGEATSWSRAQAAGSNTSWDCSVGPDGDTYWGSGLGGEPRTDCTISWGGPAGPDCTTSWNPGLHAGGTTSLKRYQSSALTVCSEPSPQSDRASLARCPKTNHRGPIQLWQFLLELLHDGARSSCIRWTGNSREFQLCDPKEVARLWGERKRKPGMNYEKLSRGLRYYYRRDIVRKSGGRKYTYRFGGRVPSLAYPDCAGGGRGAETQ
# Method in brief: as §1
# ELF3 = molecular target: T5, ELF3 (Homo sapiens, UniProt P78545 1-371); conditions: protein: recombinant; tags: N-terminal GST; dsDNA, one strand shown
# T5 sequence: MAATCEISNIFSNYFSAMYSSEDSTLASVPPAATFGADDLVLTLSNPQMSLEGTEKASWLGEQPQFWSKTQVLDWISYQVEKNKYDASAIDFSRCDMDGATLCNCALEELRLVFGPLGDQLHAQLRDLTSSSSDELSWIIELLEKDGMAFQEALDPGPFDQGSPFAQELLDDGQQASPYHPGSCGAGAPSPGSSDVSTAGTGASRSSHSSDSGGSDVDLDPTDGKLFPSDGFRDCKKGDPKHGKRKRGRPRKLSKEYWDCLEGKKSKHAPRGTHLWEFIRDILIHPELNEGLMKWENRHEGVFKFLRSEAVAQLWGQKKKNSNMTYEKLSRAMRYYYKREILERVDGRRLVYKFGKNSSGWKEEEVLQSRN
# Method in brief: as §1
# CRX = CRX (Homo sapiens, UniProt O43186 1-299); conditions: protein: recombinant; tags: N-terminal GST; dsDNA, one strand shown
# CRX, sequence (O43186 whole entry): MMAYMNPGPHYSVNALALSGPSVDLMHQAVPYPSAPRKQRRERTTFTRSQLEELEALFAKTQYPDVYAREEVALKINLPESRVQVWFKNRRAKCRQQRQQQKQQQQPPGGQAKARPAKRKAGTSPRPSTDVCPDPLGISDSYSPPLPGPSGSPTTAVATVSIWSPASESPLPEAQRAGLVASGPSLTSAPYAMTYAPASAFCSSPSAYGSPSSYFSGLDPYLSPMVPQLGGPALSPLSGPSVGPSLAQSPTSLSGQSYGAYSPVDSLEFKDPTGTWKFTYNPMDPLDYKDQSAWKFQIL
# Method in brief: as §1
# ETV1 = ETV1 (Homo sapiens, UniProt P50549 1-477); conditions: protein: recombinant; tags: N-terminal GST; dsDNA, one strand shown
# ETV1, sequence (P50549 whole entry): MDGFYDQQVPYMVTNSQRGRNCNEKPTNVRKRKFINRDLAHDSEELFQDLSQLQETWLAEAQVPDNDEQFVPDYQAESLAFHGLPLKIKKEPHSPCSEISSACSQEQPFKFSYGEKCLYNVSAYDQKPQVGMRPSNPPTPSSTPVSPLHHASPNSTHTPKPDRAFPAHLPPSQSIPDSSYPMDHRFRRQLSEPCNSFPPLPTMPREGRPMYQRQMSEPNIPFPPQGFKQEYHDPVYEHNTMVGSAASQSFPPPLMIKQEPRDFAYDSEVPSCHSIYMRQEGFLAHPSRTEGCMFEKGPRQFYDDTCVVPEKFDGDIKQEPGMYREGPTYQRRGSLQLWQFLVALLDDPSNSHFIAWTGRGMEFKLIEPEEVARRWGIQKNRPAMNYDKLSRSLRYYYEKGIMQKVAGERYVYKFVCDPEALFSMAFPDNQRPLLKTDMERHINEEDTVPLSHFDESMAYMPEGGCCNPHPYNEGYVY
# Method in brief: as §1
sequence,measurement,setting,value
TAAAGT,binding signal,FEV,"1.1 fold enrichment (6-mer frequency, TF over GST control)"
same,binding signal,ETV5,"1.13 fold enrichment (6-mer frequency, TF over GST control)"
same,binding signal,HSF1,"1.37 fold enrichment (6-mer frequency, TF over GST control)"
same,binding signal,SPIC,"1.13 fold enrichment (6-mer frequency, TF over GST control)"
same,binding signal,ELF4,"1.13 fold enrichment (6-mer frequency, TF over GST control)"
same,binding signal,ELK4,"1.27 fold enrichment (6-mer frequency, TF over GST control)"
same,binding signal,ETV2,"1.11 fold enrichment (6-mer frequency, TF over GST control)"
same,binding signal,ELF3,"1.13 fold enrichment (6-mer frequency, TF over GST control)"
same,binding signal,CRX,"1.75 fold enrichment (6-mer frequency, TF over GST control)"
same,binding signal,ETV1,"1.21 fold enrichment (6-mer frequency, TF over GST control)"
